Test results: the antibiotic and cytotoxicity screens of Wong et al. (2023)
Among all 39,000 compounds or so, about 3,300 (8.5%) were called active. Shown is part of a subset that was picked to be rich in actives.

system: HepG2; experiment: cytotoxicity call (relative viability < 0.9); conditions: 10 µM

Structure (SMILES)	cytotoxicity call
Cn1c(=O)n2n(c1=O)[C@H](C1CC1)C=C1CN3[C@@H]([C@H](Cc4ccccc4)OC(=O)[C@@H]3Cc3ccc(-n4cc(CCC(=O)NO)nn4)cc3)[C@@H]12	inactive
C[C@H]1CN([C@@H](C)CO)C(=O)Cc2cc(NC(=O)Cn3cnnn3)ccc2O[C@@H]1CN(C)C(=O)Nc1ccc(C(F)(F)F)cc1	inactive
C[C@@H]1CN([C@H](C)CO)C(=O)c2cc(NC(=O)C3CCCCC3)ccc2O[C@@H](C)CCCCO[C@H]1CN(C)C(=O)Nc1cccc2ccccc12	inactive
CC(=O)N1CC2(CCN(CC(=O)N3CCOCC3)CC2)C[C@@H]1C(=O)O	inactive
O=C1CN(S(=O)(=O)Cc2ccccc2)C[C@H]2[C@H](c3ccc(C#Cc4ccc(F)cc4)cc3)[C@@H](CO)N12	inactive
CS(=O)(=O)N1CCN(Cc2cc3nc(-c4cccc5n[nH]cc45)nc(N4CCOCC4)c3s2)CC1	active
C[C@@H]1CN([C@H](C)CO)C(=O)Cc2cc(N(C)C)ccc2O[C@@H]1CN(C)S(=O)(=O)c1cn(C)cn1	inactive
Cc1ccccc1S(=O)(=O)N1C[C@H](O)COC[C@H]2O[C@H](CC(=O)NCc3ccccc3Cl)CC[C@@H]21	inactive
COc1ccc(-c2cnc3c(c2)C(=O)N([C@H](C)CO)C[C@H](C)[C@H](CN(C)C(=O)Cc2cccnc2)O3)cc1	inactive
C[C@H](CO)N1C[C@H](C)[C@H](CN(C)Cc2ccc(Oc3ccccc3)cc2)Oc2ccc(NS(=O)(=O)c3ccc(F)cc3)cc2CC1=O	active
C[C@H]1CCCCO[C@H](CN(C)S(=O)(=O)c2ccc(F)cc2)[C@@H](C)CN([C@@H](C)CO)C(=O)c2cc(NS(=O)(=O)c3ccc(Cl)cc3)ccc2O1	active
C[C@@H]1CN([C@H](C)CO)S(=O)(=O)c2ccc(C#Cc3ccncc3)cc2O[C@H]1CN(C)S(=O)(=O)c1ccc(F)cc1	active
COc1ccc(S(=O)(=O)Nc2ccc3c(c2)CC(=O)N([C@H](C)CO)C[C@@H](C)[C@H](CN(C)Cc2ccc(-c4ccccc4)cc2)O3)cc1	active
Cc1ccc(S(=O)(=O)Nc2ccc3c(c2)C(=O)N([C@H](C)CO)C[C@@H](C)[C@@H](CN(C)S(=O)(=O)c2ccc(Cl)cc2)OCCCC[C@@H](C)O3)cc1	inactive
c1ccc(-c2cccs2)nc1	inactive
C[C@@H]1CCCCO[C@H](CN(C)Cc2ccc3c(c2)OCO3)[C@H](C)CN([C@@H](C)CO)C(=O)c2cc(NS(=O)(=O)c3ccccc3)ccc2O1	active
CN(C)CC(=O)N[C@@H]1CC[C@@H](CCNS(=O)(=O)c2ccccc2)O[C@H]1CO	inactive
CN1Cc2c(Cl)cc(Cl)cc2[C@H](c2cccc(S(=O)(=O)NCCOCCOCCNC(=O)NCCCCNC(=O)NCCOCCOCCNS(=O)(=O)c3cccc([C@@H]4CN(C)Cc5c(Cl)cc(Cl)cc54)c3)c2)C1	inactive
CC1CCN(S(=O)(=O)c2c[nH]cn2)CC1	inactive
C[C@@H]1CCCCO[C@@H](CN(C)C(=O)Nc2ccccc2)[C@H](C)CN([C@H](C)CO)C(=O)c2cc(NS(=O)(=O)c3ccccc3)ccc2O1	inactive
Cc1ccc(S(=O)(=O)N(C)C[C@@H]2Oc3ncc(C#CCN(C)C)cc3C(=O)N([C@H](C)CO)C[C@@H]2C)cc1	inactive

Structure (SMILES)	cytotoxicity call
CO[C@H]1CN(C)C(=O)c2cc(NS(=O)(=O)CC(F)(F)F)ccc2OC[C@H](C)N(Cc2ccccn2)C[C@@H]1C	inactive
CC(C)c1nc(CN(C)C(=O)N[C@@H](CCN2CCOCC2)C(=O)N[C@H](CC[C@H](Cc2ccccc2)NC(=O)OCc2cncs2)Cc2ccccc2)cs1	inactive
C[C@H]1CN([C@@H](C)CO)S(=O)(=O)c2ccc(C#CC3CC3)cc2O[C@@H]1CN(C)Cc1cccc(F)c1	inactive
OCC1OC(OC2C(CO)OC(O)C(O)C2O)C(O)C(O)C1O (stereo not drawn)	inactive
C[C@H](CO)N1C[C@H](C)[C@H](CN(C)C(=O)Nc2ccc(C(F)(F)F)cc2)Oc2ccc(NC(=O)Cc3cn(C)c4ccccc34)cc2CC1=O	inactive
C[C@H]1CN([C@@H](C)CO)C(=O)c2cc(NC(=O)Cn3cnnn3)ccc2O[C@@H]1CN(C)S(=O)(=O)c1ccc(F)cc1	inactive
COc1ccc(S(=O)(=O)Nc2ccc3c(c2)C(=O)N([C@@H](C)CO)C[C@@H](C)[C@H](CN(C)C(=O)C2CCCCC2)OCCCC[C@@H](C)O3)cc1	inactive
COc1ccc(S(=O)(=O)N(C)C[C@@H]2OCCCC[C@@H](C)Oc3ccc(NC(=O)Nc4ccc(C(F)(F)F)cc4)cc3C(=O)N([C@H](C)CO)C[C@H]2C)cc1	inactive
C[C@@H]1CN([C@H](C)CO)C(=O)c2cc(NC(=O)Nc3cccc4ccccc34)ccc2O[C@@H](C)CCCCO[C@H]1CN(C)Cc1ccc(Cl)c(Cl)c1	inactive
CN1C(=O)c2cc(NC(=O)C3CCOCC3)ccc2OC[C@@H]2O[C@H](CC(=O)NCCc3ccncc3)CC[C@@H]21	inactive
C[C@H](CO)N1C[C@H](C)[C@H](CN(C)Cc2ccc(Oc3ccccc3)cc2)Oc2ccc(NC(=O)Cc3ccccc3)cc2CC1=O	inactive
COc1ccc(NC(=O)N(C)C[C@H]2OCCCC[C@H](C)Oc3ccc(NC(=O)Nc4c(C)noc4C)cc3C(=O)N([C@H](C)CO)C[C@@H]2C)cc1	inactive
COc1cccc(CNC(=O)c2cc3c(c(-c4cccc(-c5ccncc5)c4)n2)[C@@H](CCO)N([S@@](=O)C(C)(C)C)C3)c1	inactive
C[C@@H]1CN([C@@H](C)CO)S(=O)(=O)c2ccc(C#Cc3ccncc3)cc2O[C@H]1CN(C)C(=O)c1ccncc1	inactive
COc1ccc(CN(C)C[C@@H]2OCCCC[C@H](C)Oc3ccc(NC(=O)Nc4ccc(OC)cc4)cc3C(=O)N([C@@H](C)CO)C[C@@H]2C)cc1	active
C[C@@H]1CCCCO[C@H](CN(C)C(=O)Nc2ccc(F)cc2)[C@@H](C)CN([C@H](C)CO)C(=O)c2cc(NC(=O)Nc3ccccc3)ccc2O1	inactive
C[C@H]1CN([C@@H](C)CO)C(=O)c2cccc(NC(=O)C3CC3)c2O[C@@H]1CN(C)C(=O)Nc1ccc2c(c1)OCO2	inactive
C[C@@H]1CCCCO[C@H](CN(C)S(=O)(=O)c2ccccc2)[C@H](C)CN([C@H](C)CO)C(=O)c2cc(NS(C)(=O)=O)ccc2O1	inactive
C[C@@H]1CCCCO[C@@H](CN(C)Cc2ccc3c(c2)OCO3)[C@H](C)CN([C@H](C)CO)C(=O)c2cc(NC(=O)CCC(F)(F)F)ccc2O1	inactive
CCCC(=O)Nc1ccc2c(c1)OC[C@H](C)N(Cc1ccc(-c3ccccn3)cc1)C[C@@H](C)[C@H](OC)CN(C)C2=O	inactive
CCCCCCCCCCCCCCCC(=O)OCC(NC(=O)C(Cl)Cl)C(O)c1ccc([N+](=O)[O-])cc1 (stereo not drawn)	inactive

Structure (SMILES)	cytotoxicity call
Nc1cccc(-n2cc(CCC(=O)NO)nn2)c1	inactive
COc1ccc(CN(C)C[C@H]2Oc3ccc(NC(=O)Nc4cccc5ccccc45)cc3CC(=O)N([C@@H](C)CO)C[C@@H]2C)cc1	active
C[C@]12C[C@@H]3C[C@](C)(C1)C[C@@](N)(C3)C2	inactive
C[C@H](CO)N1C[C@H](C)[C@H](CN(C)S(=O)(=O)c2cccs2)Oc2c(NC(=O)c3ccncc3)cccc2C1=O	inactive
C[C@@H]1CN([C@H](C)CO)C(=O)c2cc(NS(=O)(=O)c3ccccc3)ccc2O[C@@H]1CN(C)Cc1ccc(Cl)c(Cl)c1	active
Cc1ccc(-c2ccc3c(c2)O[C@@H](CN(C)C(=O)NC(C)C)[C@H](C)CN([C@@H](C)CO)S3(=O)=O)cc1	inactive
COc1ccc([Si](C)(C)[C@@H]2[C@@H](CC(=O)N3Cc4ccccc4C[C@H]3CO)O[C@]3(C(=O)N(Cc4cccc(N5C(=O)c6cccc7cccc5c67)c4)c4ccccc43)[C@H]2C)cc1	inactive
C[C@@H]1CCCCO[C@H](CN(C)Cc2ccccc2)[C@H](C)CN([C@H](C)CO)C(=O)c2cc(NC(=O)c3ccccc3)ccc2O1	inactive
C[C@@H]1CCCCO[C@@H](CN(C)Cc2ccc3c(c2)OCO3)[C@H](C)CN([C@@H](C)CO)C(=O)c2cc(NC(=O)C3CCCCC3)ccc2O1	inactive
Cc1ccc(S(=O)(=O)N(C)C[C@@H]2Oc3ccc(NS(=O)(=O)c4c(C)noc4C)cc3C(=O)N([C@@H](C)CO)C[C@H]2C)cc1	inactive
COc1ccc(S(=O)(=O)Nc2ccc3c(c2)C(=O)N([C@@H](C)CO)C[C@@H](C)[C@@H](CN(C)CC2CC2)O3)cc1	inactive
C[C@H]1CN([C@@H](C)CO)C(=O)Cc2cc(NC(=O)Nc3ccc(F)cc3)ccc2O[C@@H]1CN(C)Cc1ccc(Cl)c(Cl)c1	active
CC[C@@H](C)n1ncn(-c2ccc(N3CCN(c4ccc(OC[C@H]5CO[C@](Cn6cncn6)(c6ccc(Cl)cc6Cl)O5)cc4)CC3)cc2)c1=O	active
COc1ccc(NC(=O)Nc2ccc3c(c2)C(=O)N([C@@H](C)CO)C[C@@H](C)[C@@H](CN(C)C(=O)Nc2ccc(OC)cc2)OCCCC[C@H](C)O3)cc1	inactive
C[C@@H]1CN([C@@H](C)CO)C(=O)Cc2cc(NC(=O)Nc3ccccc3)ccc2O[C@H]1CN(C)Cc1ccc(-c2ccccc2)cc1	active
C[C@H]1CN([C@@H](C)CO)C(=O)Cc2cc(NC(=O)CCCN(C)C)ccc2O[C@@H]1CN(C)C(=O)NC1CCCCC1	inactive
CCCOc1c(-c2ccc3ccccc3n2)cnc2ccccc12	active
C[C@@H]1CN([C@@H](C)CO)C(=O)CCCn2cc(nn2)CO[C@@H]1CN(C)S(=O)(=O)c1ccc(C#N)cc1	inactive
COCCOC(=O)N1C(=O)[C@@]2(c3cc(C#Cc4ccc(OC)cc4)ccc31)[C@H](c1ccc(O)cc1)N1[C@H](c3ccccc3)[C@H](c3ccccc3)OC(=O)[C@H]1[C@@H]2C(=O)N1CCCCCCC1	active
COc1ccc(CN(C)C[C@@H]2OCCCC[C@@H](C)Oc3ccc(NC(=O)Nc4cccc5ccccc45)cc3C(=O)N([C@H](C)CO)C[C@@H]2C)cc1	inactive
